Measured values taken from the supplement of paper PMC6411743.
± gives the standard deviation of the averaged measurements. Targets with the largest changes are over-represented here; the source holds about 6,500 in all.

Experiments:
Assay in all cases: NP40-soluble protein abundance relative to vehicle (solubility fold change) (ratio); higher = more soluble protein in presence of ATP
DDX50 = biological target: T1, DDX50 (UniProt Q9BQ39)
T1 sequence (whole entry): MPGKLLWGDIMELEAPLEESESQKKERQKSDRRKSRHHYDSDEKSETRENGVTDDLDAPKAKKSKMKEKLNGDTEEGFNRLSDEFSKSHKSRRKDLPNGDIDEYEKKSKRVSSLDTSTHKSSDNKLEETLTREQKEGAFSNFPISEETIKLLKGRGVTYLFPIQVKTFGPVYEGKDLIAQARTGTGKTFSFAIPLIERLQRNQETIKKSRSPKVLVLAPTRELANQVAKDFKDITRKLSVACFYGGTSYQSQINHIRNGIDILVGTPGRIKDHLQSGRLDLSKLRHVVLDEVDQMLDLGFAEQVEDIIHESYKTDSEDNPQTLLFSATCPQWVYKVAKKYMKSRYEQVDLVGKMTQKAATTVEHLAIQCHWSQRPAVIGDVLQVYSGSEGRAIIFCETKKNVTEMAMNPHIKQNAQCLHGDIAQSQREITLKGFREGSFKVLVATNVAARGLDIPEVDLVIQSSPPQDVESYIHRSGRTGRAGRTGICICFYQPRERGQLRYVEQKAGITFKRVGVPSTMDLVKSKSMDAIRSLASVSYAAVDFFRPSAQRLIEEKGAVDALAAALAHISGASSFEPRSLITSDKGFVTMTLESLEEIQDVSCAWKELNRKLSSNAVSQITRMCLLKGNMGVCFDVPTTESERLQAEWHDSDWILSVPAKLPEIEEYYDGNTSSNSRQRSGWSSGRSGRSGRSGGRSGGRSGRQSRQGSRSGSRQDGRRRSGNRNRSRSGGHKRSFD
Method in brief: (§1)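 Jurkat crude lysate prepared with a Dounce homogeniser was treated at eight concentrations spanning 0.1 to 10 mM, 10 min at room temperature then 3 min at 37 °C. Solubilisation with 0.8% NP40 and benzonase and ultracentrifugation preceded TMT labelling of the supernatant for LC-MS/MS. Fold change against the detergent-processed vehicle was determined per replicate from vsn-normalised intensities, across three independent experiments.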

PINX1 = biological target: T2, PINX1 (UniProt Q96BK5)
T2 sequence (whole entry): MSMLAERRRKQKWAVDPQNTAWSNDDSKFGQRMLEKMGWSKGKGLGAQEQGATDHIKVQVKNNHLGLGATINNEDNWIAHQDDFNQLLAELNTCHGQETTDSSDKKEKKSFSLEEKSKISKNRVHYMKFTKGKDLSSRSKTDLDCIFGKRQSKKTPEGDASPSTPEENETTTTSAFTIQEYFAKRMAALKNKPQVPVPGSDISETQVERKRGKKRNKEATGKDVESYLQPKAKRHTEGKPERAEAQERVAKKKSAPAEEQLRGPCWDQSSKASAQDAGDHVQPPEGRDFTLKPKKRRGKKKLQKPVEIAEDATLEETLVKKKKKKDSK
Method in brief: as §1

[1] = biological target: T3, UniProt Q969F9|Q969F9-2|G5E9V4
T3 sequence (whole entry): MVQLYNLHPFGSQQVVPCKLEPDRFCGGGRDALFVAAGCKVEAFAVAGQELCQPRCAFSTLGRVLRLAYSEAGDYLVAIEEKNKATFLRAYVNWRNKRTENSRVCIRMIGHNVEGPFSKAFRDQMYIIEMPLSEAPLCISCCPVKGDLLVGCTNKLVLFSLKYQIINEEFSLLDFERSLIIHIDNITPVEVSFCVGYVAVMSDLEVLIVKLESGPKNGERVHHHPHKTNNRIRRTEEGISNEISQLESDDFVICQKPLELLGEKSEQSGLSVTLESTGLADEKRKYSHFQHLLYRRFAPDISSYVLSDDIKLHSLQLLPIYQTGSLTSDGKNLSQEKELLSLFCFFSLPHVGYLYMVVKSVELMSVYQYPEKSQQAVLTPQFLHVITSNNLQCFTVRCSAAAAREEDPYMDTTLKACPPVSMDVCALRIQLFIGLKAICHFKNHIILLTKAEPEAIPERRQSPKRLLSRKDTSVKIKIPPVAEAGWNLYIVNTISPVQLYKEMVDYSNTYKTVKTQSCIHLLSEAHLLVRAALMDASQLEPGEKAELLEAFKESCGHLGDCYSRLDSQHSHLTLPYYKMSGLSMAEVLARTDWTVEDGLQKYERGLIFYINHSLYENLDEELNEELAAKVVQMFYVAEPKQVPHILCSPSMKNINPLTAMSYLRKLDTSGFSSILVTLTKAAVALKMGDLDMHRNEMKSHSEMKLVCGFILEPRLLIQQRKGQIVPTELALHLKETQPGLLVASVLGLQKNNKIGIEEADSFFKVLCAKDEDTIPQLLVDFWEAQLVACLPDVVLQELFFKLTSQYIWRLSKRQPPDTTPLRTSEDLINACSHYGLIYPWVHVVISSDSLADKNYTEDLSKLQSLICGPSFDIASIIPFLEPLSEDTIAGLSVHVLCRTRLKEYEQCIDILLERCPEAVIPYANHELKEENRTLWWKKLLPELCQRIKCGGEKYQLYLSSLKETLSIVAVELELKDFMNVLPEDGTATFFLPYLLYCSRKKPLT
Method in brief: as §1

UniProt Q96G25|Q96G25-2 = biological target: T4, UniProt Q96G25|Q96G25-2
T4 sequence (whole entry): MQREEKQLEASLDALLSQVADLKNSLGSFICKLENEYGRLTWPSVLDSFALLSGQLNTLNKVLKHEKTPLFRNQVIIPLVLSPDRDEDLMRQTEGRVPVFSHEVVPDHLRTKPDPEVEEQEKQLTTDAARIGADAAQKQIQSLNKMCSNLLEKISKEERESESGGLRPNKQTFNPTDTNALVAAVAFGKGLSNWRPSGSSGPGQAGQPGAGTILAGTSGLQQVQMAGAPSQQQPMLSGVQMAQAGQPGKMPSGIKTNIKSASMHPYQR
Method in brief: as §1

UniProt Q9BUA3 = biological target: T5, UniProt Q9BUA3
T5 sequence (whole entry): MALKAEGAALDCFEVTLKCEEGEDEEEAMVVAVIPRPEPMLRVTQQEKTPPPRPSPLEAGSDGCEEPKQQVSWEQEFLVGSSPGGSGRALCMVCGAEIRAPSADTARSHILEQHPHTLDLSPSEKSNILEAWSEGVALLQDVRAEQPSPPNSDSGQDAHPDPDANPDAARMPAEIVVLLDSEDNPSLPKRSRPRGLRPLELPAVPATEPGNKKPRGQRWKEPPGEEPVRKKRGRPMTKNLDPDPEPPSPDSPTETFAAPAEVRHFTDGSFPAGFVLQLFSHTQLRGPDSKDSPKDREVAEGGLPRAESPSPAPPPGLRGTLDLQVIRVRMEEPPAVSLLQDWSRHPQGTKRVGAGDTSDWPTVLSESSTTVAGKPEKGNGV
Method in brief: as §1

UniProt Q9H993 = biological target: T6, UniProt Q9H993
T6 sequence (whole entry): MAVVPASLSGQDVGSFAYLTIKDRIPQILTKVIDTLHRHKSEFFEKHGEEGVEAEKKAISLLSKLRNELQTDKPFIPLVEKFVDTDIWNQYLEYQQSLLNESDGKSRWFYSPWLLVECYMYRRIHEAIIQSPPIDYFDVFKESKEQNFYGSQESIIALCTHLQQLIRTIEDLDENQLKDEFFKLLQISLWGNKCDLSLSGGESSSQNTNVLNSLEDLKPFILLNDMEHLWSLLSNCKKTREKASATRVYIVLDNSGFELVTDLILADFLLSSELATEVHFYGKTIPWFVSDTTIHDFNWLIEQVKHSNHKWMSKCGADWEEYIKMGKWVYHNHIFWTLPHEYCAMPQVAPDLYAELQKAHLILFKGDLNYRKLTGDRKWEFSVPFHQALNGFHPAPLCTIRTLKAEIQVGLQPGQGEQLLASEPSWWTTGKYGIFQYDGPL
Method in brief: as §1

VRK1 = biological target: T7, VRK1 (UniProt Q99986)
T7 sequence (whole entry): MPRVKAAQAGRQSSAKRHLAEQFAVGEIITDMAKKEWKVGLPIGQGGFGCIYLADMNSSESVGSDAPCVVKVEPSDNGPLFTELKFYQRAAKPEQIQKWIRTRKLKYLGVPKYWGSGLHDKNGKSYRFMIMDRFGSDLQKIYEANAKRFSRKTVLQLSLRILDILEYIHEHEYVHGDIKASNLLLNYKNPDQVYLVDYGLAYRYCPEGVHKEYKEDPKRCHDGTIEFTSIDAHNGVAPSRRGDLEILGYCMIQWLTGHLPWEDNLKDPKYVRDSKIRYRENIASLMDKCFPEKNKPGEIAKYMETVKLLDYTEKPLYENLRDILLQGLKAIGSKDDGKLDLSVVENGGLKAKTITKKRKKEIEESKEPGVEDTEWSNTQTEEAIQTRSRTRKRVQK
Method in brief: as §1

Nc1ncnc2c1ncn2[C@@H]1O[C@H](COP(=O)(O)OP(=O)(O)OP(=O)(O)O)[C@@H](O)[C@H]1O [adenosine triphosphate] gave an NP40-soluble protein abundance (DDX50; concentration: 1mM) of 1.35 ± 0.086, an NP40-soluble protein abundance (DDX50; concentration: 2mM) of 1.67 ± 0.17 and an NP40-soluble protein abundance (DDX50; concentration: 4mM) of 2.19 ± 0.26. The NP40-soluble protein abundance (DDX50; concentration: 6mM) was 2.88 ± 0.35, the NP40-soluble protein abundance (DDX50; concentration: 8mM) was 3.54 ± 0.54 and the NP40-soluble protein abundance (DDX50; concentration: 10mM) was 4.32 ± 0.63. The NP40-soluble protein abundance (PINX1; concentration: 1mM) was 1.52 ± 0.023, the NP40-soluble protein abundance (PINX1; concentration: 2mM) was 1.64 ± 0.086 and the NP40-soluble protein abundance (PINX1; concentration: 4mM) was 1.78 ± 0.11. The NP40-soluble protein abundance (PINX1; concentration: 6mM) was 1.95 ± 0.1, the NP40-soluble protein abundance (PINX1; concentration: 8mM) was 1.91 ± 0.13 and the NP40-soluble protein abundance (PINX1; concentration: 10mM) was 2.03 ± 0.14. The NP40-soluble protein abundance ([1]; concentration: 1mM) was 1.07 ± 0.16, the NP40-soluble protein abundance ([1]; concentration: 2mM) was 1.11 ± 0.22 and the NP40-soluble protein abundance ([1]; concentration: 4mM) was 1.05 ± 0.26. The NP40-soluble protein abundance ([1]; concentration: 6mM) was 1.05 ± 0.15, the NP40-soluble protein abundance ([1]; concentration: 8mM) was 0.905 ± 0.044 and the NP40-soluble protein abundance ([1]; concentration: 10mM) was 0.962 ± 0.11. For the same compound, the NP40-soluble protein abundance (UniProt Q96G25|Q96G25-2; concentration: 1mM) was 1 ± 0.11, the NP40-soluble protein abundance (UniProt Q96G25|Q96G25-2; concentration: 2mM) was 0.976 ± 0.074 and the NP40-soluble protein abundance (UniProt Q96G25|Q96G25-2; concentration: 4mM) was 1.06 ± 0.035. The NP40-soluble protein abundance (UniProt Q96G25|Q96G25-2; concentration: 6mM) was 1.07 ± 0.11, the NP40-soluble protein abundance (UniProt Q96G25|Q96G25-2; concentration: 8mM) was 0.993 ± 0.039 and the NP40-soluble protein abundance (UniProt Q96G25|Q96G25-2; concentration: 10mM) was 0.965 ± 0.1. It also gave an NP40-soluble protein abundance (UniProt Q9BUA3; concentration: 1mM) of 1.02 ± 0.11, an NP40-soluble protein abundance (UniProt Q9BUA3; concentration: 2mM) of 1.03 ± 0.09 and an NP40-soluble protein abundance (UniProt Q9BUA3; concentration: 4mM) of 1.03 ± 0.082. The NP40-soluble protein abundance (UniProt Q9BUA3; concentration: 6mM) was 1.04 ± 0.12, the NP40-soluble protein abundance (UniProt Q9BUA3; concentration: 8mM) was 0.992 ± 0.08 and the NP40-soluble protein abundance (UniProt Q9BUA3; concentration: 10mM) was 1 ± 0.019. It also gave an NP40-soluble protein abundance (UniProt Q9H993; concentration: 1mM) of 1.08 ± 0.068, an NP40-soluble protein abundance (UniProt Q9H993; concentration: 2mM) of 1.05 ± 0.06 and an NP40-soluble protein abundance (UniProt Q9H993; concentration: 4mM) of 1.02 ± 0.039. It also gave an NP40-soluble protein abundance (UniProt Q9H993; concentration: 6mM) of 0.991 ± 0.072, an NP40-soluble protein abundance (UniProt Q9H993; concentration: 8mM) of 1.04 ± 0.047 and an NP40-soluble protein abundance (UniProt Q9H993; concentration: 10mM) of 1.01 ± 0.053. For the same compound, the NP40-soluble protein abundance (VRK1; concentration: 1mM) was 1.39 ± 0.026, the NP40-soluble protein abundance (VRK1; concentration: 2mM) was 1.43 ± 0.021 and the NP40-soluble protein abundance (VRK1; concentration: 4mM) was 1.44 ± 0.039. It also gave an NP40-soluble protein abundance (VRK1; concentration: 6mM) of 1.51 ± 0.057, an NP40-soluble protein abundance (VRK1; concentration: 8mM) of 1.52 ± 0.031 and an NP40-soluble protein abundance (VRK1; concentration: 10mM) of 1.48 ± 0.063.
